Hits are enriched below; roughly 28% of the tested compounds scored in any of these assays.
CYP2C19 activ – human CYP2C19 activators, primary screen, biochemical, luminescence | 96,000 tested, under 10 active | Cytochrome P450 2C19 (Homo sapiens), P33261 | activation factor at 5 µM | AID 1025, 2008 | recombinant CYP2C19, luciferin-H EGE luminescence; hits give high values; 0 = fully inhibited enzyme, 1 = untreated enzyme;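 active = activation factor of at least 2 at 5 µM in the primary screen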;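 also: 0 = wells with 2.5 mM tranylcypromine and 1 = vehicle-only wells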
PLK1 inh – human PLK1 kinase inhibitors, primary screen, biochemical, TR-FRET. Serine/threonine-protein kinase PLK1 (Homo sapiens), P53350. recombinant PLK1 kinase, TR-FRET peptide phosphorylation. inhibition, % at 10 µM. 97,000 compounds, 0.53% hits. AID 619, 2007;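 active = inhibition of 50% or more in the single-concentration screen; inactive = inhibition below 50%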;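 also: 0% = DMSO max control and 100% = H-89 dihydrochloride min control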
CYP2C19 inh – blockers of cytochrome P450 2C19 activity – biochemical, luminescence, ADME assay, primary screen; CYP2C19 Supersomes, luciferin-H EGE luminescence, 30 min; inhibition, % at 5 µM; 96,000 compounds, 21% hits; AID 778, 2007;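 active = CYP2C19 inhibition above a set limit at 5 µM in the primary screen, cut at about 50% in these data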;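 also: plate controls were negative control wells for no effect and 2.5 mM tranylcypromine positive control for full effect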
CYP2C9 activ – human CYP2C9 activators, primary screen, biochemical, luminescence; activation factor at 5 µM; Cytochrome P450 2C9 (Homo sapiens), P11712; recombinant CYP2C9, luciferin-H conversion; hits give high values; factor 1 = untreated enzyme, 0 = blocked; 96,000 compounds, 1.4% hits;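 active = activation factor of 2 or more for CYP2C9 at a 5 µM dose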;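 also: 0 = sulfaphenazole-blocked wells and 1 = vehicle-only wells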
Target sequence (P11712 whole entry, looked up): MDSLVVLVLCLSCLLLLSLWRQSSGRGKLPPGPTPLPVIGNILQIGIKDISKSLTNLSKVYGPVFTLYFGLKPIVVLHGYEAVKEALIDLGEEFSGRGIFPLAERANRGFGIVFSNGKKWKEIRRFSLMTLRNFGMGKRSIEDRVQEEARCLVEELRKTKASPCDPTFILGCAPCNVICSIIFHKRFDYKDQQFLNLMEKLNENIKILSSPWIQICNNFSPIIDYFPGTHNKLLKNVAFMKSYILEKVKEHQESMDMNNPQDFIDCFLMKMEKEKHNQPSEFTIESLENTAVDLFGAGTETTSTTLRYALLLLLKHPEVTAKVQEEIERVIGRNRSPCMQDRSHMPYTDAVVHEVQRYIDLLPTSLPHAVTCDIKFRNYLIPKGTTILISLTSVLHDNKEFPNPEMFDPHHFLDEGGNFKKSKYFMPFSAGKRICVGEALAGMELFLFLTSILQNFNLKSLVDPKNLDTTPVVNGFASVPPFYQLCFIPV
PLK1 PBD inh – Plk1 polo box domain binding inhibitors, primary screen, biochemical, fluorescence polarization; Serine/threonine-protein kinase PLK1 (Homo sapiens), P53350; Plk1 PBD phosphopeptide binding; inhibition, %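 (tested at about 20 µM)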; 97,000 compounds, 0.13% hits; AID 693, 2007; in the data active = inhibition above about 34%, passing the limit was not always enough
CYP2C9 inhib – blockers of cytochrome P450 2C9 activity – biochemical, luminescence, ADME assay, primary screen; CYP2C9 Supersomes, luciferin-H conversion; inhibition, % at 5 µM; 96,000 compounds, 20% hits; AID 777, 2007;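 active = blocking of liver enzyme CYP2C9 beyond about 50% at 5 µM, limit read from the data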
* marks the source's active call; other numbers are inactive results; / = no result given.

SMILES	CYP2C19 activ	PLK1 inh	CYP2C19 inh	CYP2C9 activ	PLK1 PBD inh	CYP2C9 inhib
O=C(NCC1CCCO1)c1onc(CSc2ccc(F)cc2)c1C(=O)O (stereo not given)	0.9	-2	15	0.9	-6	14
Cc1cc(Cl)c(S(=O)(=O)N2CCN(c3ccc(F)cc3)CC2)cc1OCC(N)=O	1	-7	0	0.9	0	13
Cc1ccc(S(=O)(=O)c2c(N)n(CCCO)c3nc4ccccc4nc23)cc1	0.1	-10	92*	0.1	-18	92*
CCCCC(=O)Nc1ccc(Br)cn1	0.4	-3	57*	0.9	2	12
C=CCn1c(CSCc2ccc(C)cc2)nnc1SCC(=O)NCc1ccccc1	0.2	-12	80*	0.2	-16	79*
CCOC(=O)c1sc(NC(C)=O)nc1C	0.9	6	8	0.9	9	12
O=C(CSc1nccn1-c1ccccc1)c1ccc(Br)cc1	0.4	-7	61*	0.8	0	17
Cc1ccc(S(=O)(=O)Nc2nc(C)c(NC(=O)Nc3ccc(Cl)cc3Cl)s2)cc1	1	-13	4	0.4	0	61*
CCn1c(CNc2ccc(F)cc2)nnc1SCC(=O)N1CCCc2ccccc21	0.4	-10	63*	1.3	-8	-29
Oc1ccc(C=NCC2COc3ccccc3O2)cc1 (stereo not given)	0.9	-4	9	0.7	-13	27
Cc1ccc(S(=O)(=O)Nc2ccnc3ccccc23)cc1	0.8	-2	20	1.8	7	-80
Cc1cc(C)nc(N2CCC(C(=O)NC3CCCc4ccccc43)CC2)n1 (stereo not given)	1	4	-1	1.8	14	-76
Cc1onc(-c2c(F)cccc2Cl)c1C(=O)N1CCc2ccccc2C1	0	-26	96*	0.3	24	68*
Cc1ccc(C(O)P(=O)(OC2CCCCC2)OC2CCCCC2)cc1 (stereo not given)	0.1	13	89*	0.4	-9	62*
CCOC(=O)c1cccc(NC(=O)N[C@@H](C)C(=O)OC)c1	0.9	-9	13	0.9	-5	6
CC(C)(C)NC(=O)C(c1ccncc1)N(C(=O)c1csnn1)c1ccccc1 (stereo not given)	0.8	-13	16	0.6	-13	36
COc1ccc(-n2c3c(cc(C(=O)Nc4ccc5c(c4)C(=O)NC5=O)c2=O)C(=O)CCC3)cc1	/	-8	/	/	-16	/
CC1Cc2nc(SCC(=O)NCc3ccco3)n(Cc3ccccc3)c(=O)c2S1 (stereo not given)	0.6	/	37	0.5	/	48
CCc1[nH]nc2c1C(c1ccncc1)C(C#N)=C(N)O2 (stereo not given)	0.4	20	59*	0.3	17	69*
CCOCCN1CCN(c2c3c(nc4cc(-c5ccc(F)cc5)nn24)CCC3)CC1	0.9	/	14	0.5	/	50*
CC(=O)/C(=C/Nc1ccc(Oc2ccccc2)cc1)c1ccccc1	0.3	-10	68*	0.1	2	89*
Cc1cc2ccccc2n1CCNC(=O)COc1ccccc1	0.1	-11	94*	0.6	23	38
Cc1csc(NC(=O)CSc2nnc(-c3ccoc3C)o2)n1	0.9	12	12	0.9	-5	12
CCOC(=O)c1[nH]c(=O)[nH]c1CSc1nc(C)cc(C)n1	0.9	-4	7	1.1	10	-14
COc1ccc2cc(S(=O)(=O)N3CCOCC3)ccc2c1	0.2	-1	79*	0.9	3	14
SMILES	CYP2C19 activ	PLK1 inh	CYP2C19 inh	CYP2C9 activ	PLK1 PBD inh	CYP2C9 inhib
COCCCNC(=O)Cn1cc2c(n1)CCC(C)C2 (stereo not given)	1	/	-3	1.2	/	-23
CCOC(=O)C1=C(N)OC2=C(C(=O)CC(C)(C)C2)C1C1CCCCC1 (stereo not given)	0.8	-12	24	0.4	-16	56*
CCCC1=C(C(=O)OCC)C(/C=C/c2ccccc2)n2ncnc2N1 (stereo not given)	0.1	1	91*	0.5	-6	52*
Cc1nn(-c2ccccn2)c2nc(-c3cccs3)cc(C(=O)NCc3ccco3)c12	0.4	-13	61*	0.1	24	86*
O=c1cc(-c2c(F)c(F)c(F)c(F)c2F)oc2ccccc12	0.7	-1	30	0.8	7	17
Nc1cccc(Nc2nc(OC(C(F)(F)F)C(F)(F)F)nc(OC(C(F)(F)F)C(F)(F)F)n2)c1	0.9	-11	6	0.8	-12	19
CC(=O)c1c(C)[nH]c(C(=O)OCC(=O)N2CCc3ccccc32)c1C	1	-16	-5	1.1	-14	-6
O=C1c2ccccc2C(=O)C1c1nccc2ccccc12	0.5	/	45	0.4	/	58*
COc1ccc(-c2nc(CNS(=O)(=O)c3ccc(OC)c(OC)c3)cs2)cc1	0.2	-16	82*	0.4	16	55*
O=C(CCc1nc(-c2ccccc2)no1)NC1CCCCC1	1	-9	-3	0.7	2	33
O=C1CC(c2ccccc2)CC(O)=C1C=NCc1ccccc1Cl (stereo not given)	0.8	-9	22	0.9	35	7
c1ccc(N(c2ccccc2)c2nc(-n3ccnc3)nc(-n3ccnc3)n2)cc1	0.8	5	18	1	-17	3
COc1ccc(NC(=S)NNC(=O)C(C)n2nc(C)c([N+](=O)[O-])c2C)cc1 (stereo not given)	1.1	-11	-7	1	-2	-2
CCOCc1nc(N)[nH]c(=O)c1Cc1ccc(OC(C)C)cc1	/	-10	/	/	-6	/
COCCNC(=O)c1ccccc1NC(=O)c1ccc(Cl)c(S(=O)(=O)Nc2ccc(C)cc2C)c1	0.8	-10	18	0.2	-7	81*
COc1ccc(Cl)cc1S(=O)(=O)N1CCN(c2ccc(F)cc2)CC1	0	-8	98*	3.2*	1	-220
CCS(=O)(=O)C(=C1Nc2ccccc2N1)S(=O)(=O)CC	/	-3	/	/	-7	/
Cc1ccc(C)c(/C(O)=C2/C(=O)C(=O)N(CCN3CCOCC3)C2c2ccco2)c1 (stereo not given)	1	-14	-1	1.2	0	-20
Cc1ccc(SCCNC(=S)Nc2cc(C)cc(C)c2)cc1	0.5	-41	51*	0.9	-4	8
Cc1ccc(O)c(NC(=S)NC(=O)c2ccc(-c3ccc(Cl)cc3)o2)c1	/	-4	/	/	4	/
O=C(O)CC1(Cc2nc(-c3cccs3)no2)CCCC1	1.1	-24	-5	1	11	4
